Data as given in PubChem BioAssay (NCATS).
Inconclusive results are not listed. Entries that show only a call come without a potency. Calls of active or inactive are those of the source. Unless noted, the call rests on the fitted dose curve; in most records, active means well fitted curve in the direction sought with a large enough effect; inconclusive means small, poorly fitted or top-dose-only effect, or another doubt; inactive means no such curve, though single readings can be large; an effect the other way counts as inactive or inconclusive.

Key:
[1] = target: T1, Tyrosine-protein phosphatase non-receptor type substrate 1 (Homo sapiens) + Leukocyte surface antigen CD47 (Homo sapiens) (UniProt P78324+Q08722); experiment: CD47-SIRPalpha protein protein interaction - HTRF assay qHTS validation (AID 1347058; active means well fitted curve in the direction sought with a large enough effect in the signal ratio, not every such curve was filed as active; the % refers to the signal ratio); conditions: TR-FRET HTRF CD47-His / biotin-SIRPalpha binding, ratio 665/615; series mostly up to 38.3 µM
T1 sequence (P78324 whole entry, looked up, the tested form may be a part): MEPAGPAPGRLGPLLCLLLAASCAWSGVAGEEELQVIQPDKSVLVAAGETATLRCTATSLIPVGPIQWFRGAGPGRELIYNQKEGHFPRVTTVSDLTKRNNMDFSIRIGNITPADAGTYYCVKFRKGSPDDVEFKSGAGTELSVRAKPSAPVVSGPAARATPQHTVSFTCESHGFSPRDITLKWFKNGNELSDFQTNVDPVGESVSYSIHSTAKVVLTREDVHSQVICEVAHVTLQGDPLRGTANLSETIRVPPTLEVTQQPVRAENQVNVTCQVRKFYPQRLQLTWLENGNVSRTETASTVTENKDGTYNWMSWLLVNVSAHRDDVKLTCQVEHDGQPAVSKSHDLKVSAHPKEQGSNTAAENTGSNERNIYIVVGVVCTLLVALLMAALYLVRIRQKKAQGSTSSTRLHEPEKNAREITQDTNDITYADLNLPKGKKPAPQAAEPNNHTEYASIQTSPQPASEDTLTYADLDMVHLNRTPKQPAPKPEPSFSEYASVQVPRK
T1 sequence (Q08722 whole entry, looked up, the tested form may be a part): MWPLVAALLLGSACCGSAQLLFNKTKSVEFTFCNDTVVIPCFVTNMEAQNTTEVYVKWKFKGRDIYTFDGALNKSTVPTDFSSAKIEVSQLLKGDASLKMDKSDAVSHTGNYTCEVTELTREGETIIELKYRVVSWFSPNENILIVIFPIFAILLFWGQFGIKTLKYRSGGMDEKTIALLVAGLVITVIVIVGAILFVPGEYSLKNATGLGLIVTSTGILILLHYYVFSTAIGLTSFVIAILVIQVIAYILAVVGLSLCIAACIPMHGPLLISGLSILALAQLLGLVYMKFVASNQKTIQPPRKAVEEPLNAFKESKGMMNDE
Summary of the method: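 Soluble extracellular domains (6His-CD47, Avi-tag-biotinylated SIRPalpha) in PBS pH 7.4 with 0.05% IGEPAL CA-630. Compounds were preincubated 30 min at RT with CD47 and anti-His-Eu, then SIRPalpha and SAV-XL665 were added. TR-FRET 665/615 ratio.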

[2] = target: T1, Tyrosine-protein phosphatase non-receptor type substrate 1 (Homo sapiens) + Leukocyte surface antigen CD47 (Homo sapiens); experiment: CD47-SIRPalpha protein protein interaction - Alpha assay qHTS validation (AID 1347059); conditions: AlphaScreen CD47-His/biotin-SIRPalpha binding, LOPAC; series mostly up to 38.3 µM;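 further: bead proximity luminescence from CD47 binding SIRPalpha after compound preincubation with SIRPalpha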
Summary of the method: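 In PBS (pH 7.4) with 0.05% IGEPAL CA-630, compound is preincubated with biotin-Avi-SIRPalpha ectodomain before His-CD47 ectodomain and affinity beads are added. Light-protected room-temperature incubations; AlphaScreen readout.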

[3] = target: Parathyroid hormone/parathyroid hormone-related peptide receptor (Homo sapiens) (UniProt Q03431); experiment: qHTS for PTHR1 Agonists: Optimization Screen against the NCGC LOPAC library (AID 1347079); conditions: HEK293 GP2 PTHR1 GloSensor cAMP luminescence, 1 h; series mostly up to 57.1 µM;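 further: GloSensor cAMP luminescence in HEK-293 GP2 cells expressing human PTHR1 with IBMX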
Parathyroid hormone/parathyroid hormone-related peptide receptor (Homo sapiens), sequence (Q03431 whole entry, looked up): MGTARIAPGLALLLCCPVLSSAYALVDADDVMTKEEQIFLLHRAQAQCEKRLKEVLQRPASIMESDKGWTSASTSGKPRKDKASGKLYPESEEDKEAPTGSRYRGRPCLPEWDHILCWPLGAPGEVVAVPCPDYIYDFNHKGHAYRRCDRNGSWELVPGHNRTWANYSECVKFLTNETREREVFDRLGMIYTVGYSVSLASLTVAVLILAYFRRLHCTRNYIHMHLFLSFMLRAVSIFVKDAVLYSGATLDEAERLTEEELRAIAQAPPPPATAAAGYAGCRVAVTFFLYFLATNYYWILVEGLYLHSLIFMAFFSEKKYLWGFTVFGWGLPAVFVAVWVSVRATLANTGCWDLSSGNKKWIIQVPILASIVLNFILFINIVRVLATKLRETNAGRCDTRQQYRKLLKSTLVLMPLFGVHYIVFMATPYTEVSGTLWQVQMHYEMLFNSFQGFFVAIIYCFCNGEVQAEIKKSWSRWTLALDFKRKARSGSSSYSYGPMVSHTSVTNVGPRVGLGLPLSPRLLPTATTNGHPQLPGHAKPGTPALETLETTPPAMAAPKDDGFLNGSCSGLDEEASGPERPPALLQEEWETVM
Summary of the method: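 HEK-293 GP2 cells, PTHR1 + GloSensor cAMP; 3000 cells/well, o/n. Luciferin + IBMX 0.5mM each (stock), 1 hr 37C. Cpd titration, 1 hr 37C. Lum after 15 min RT. Ctrl M-PTH(1-15) top 10uM.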

[4] = qHTS for Inhibitors of the Functional Ribonucleoprotein Complex (vRNP) of Lassa (LASV) Arenavirus: LASV Primary Screen - GLuc reporter signal (AID 1347082; calls by dose curve; tested in HEK293 reporter line; further: nearly all actives have a fitted effect of over 60% in size; further: potency means the concentration at half of the fitted maximal effect); conditions: LASV minigenome vRNP, Gaussia luciferase reporter; series mostly up to 57.5 µM
[5] = qHTS for Inhibitors of the Functional Ribonucleoprotein Complex (vRNP) of Lassa (LASV) Arenavirus: Viability assay - alamar blue signal for LASV Primary Screen (AID 1347083; calls by dose curve; tested in HEK293 reporter line; further: nearly all actives have a fitted effect of over 80% in size; further: potency means the concentration at half of the fitted maximal effect); conditions: cell viability, alamar blue fluorescence (LASV minigenome counter-screen); series mostly up to 57.5 µM
[6] = qHTS for Inhibitors of the Functional Ribonucleoprotein Complex (vRNP) of Lymphocytic Choriomeningitis Arenaviruses (LCMV): Viability assay - alamar blue signal for LCMV Primary Screen (AID 1347085; calls by dose curve; tested in HEK293 reporter line; further: nearly all actives have a fitted effect of over 80% in size; further: potency means the concentration at half of the fitted maximal effect); conditions: alamar blue viability counter-screen, LCMV vRNP screen cells; series mostly up to 57.5 µM
[7] = target: Nucleoprotein (Lymphocytic choriomeningitis virus (strain Armstrong)) (UniProt P09992); experiment: qHTS for Inhibitors of the Functional Ribonucleoprotein Complex (vRNP) of Lymphocytic Choriomeningitis Arenaviruses (LCMV): LCMV Primary Screen - GLuc reporter signal (AID 1347086; calls by dose curve; further: nearly all actives have a fitted effect of over 70% in size; further: potency means the concentration at half of the fitted maximal effect); conditions: LCMV minigenome vRNP cell assay, Gaussia luciferase reporter; series mostly up to 57.5 µM
Nucleoprotein (Lymphocytic choriomeningitis virus (strain Armstrong)), sequence (P09992 whole entry, looked up): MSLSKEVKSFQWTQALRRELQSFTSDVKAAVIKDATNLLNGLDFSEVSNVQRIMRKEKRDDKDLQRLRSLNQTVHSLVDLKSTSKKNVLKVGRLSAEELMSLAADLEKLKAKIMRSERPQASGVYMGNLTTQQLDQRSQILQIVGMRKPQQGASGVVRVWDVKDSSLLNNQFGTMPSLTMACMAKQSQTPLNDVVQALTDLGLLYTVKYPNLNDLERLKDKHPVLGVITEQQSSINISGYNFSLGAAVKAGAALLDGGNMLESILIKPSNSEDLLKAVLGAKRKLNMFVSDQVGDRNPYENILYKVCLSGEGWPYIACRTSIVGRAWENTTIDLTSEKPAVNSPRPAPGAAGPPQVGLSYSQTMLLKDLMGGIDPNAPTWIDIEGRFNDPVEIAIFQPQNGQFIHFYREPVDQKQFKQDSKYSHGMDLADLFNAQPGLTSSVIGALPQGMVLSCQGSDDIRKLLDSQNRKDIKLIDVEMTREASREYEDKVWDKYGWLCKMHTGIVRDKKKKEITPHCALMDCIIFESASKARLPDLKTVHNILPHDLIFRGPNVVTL

SMILES	outcome [1]	Potency [2]	Potency [3]	Potency [4]	Potency [5]	Potency [6]	Potency [7]
CCCN(CCC)[C@H]1CCc2c(F)ccc(O)c2C1	inactive	inactive	inactive	inactive	inactive	inactive	inactive
CC(C)(O)[C@@H]1C2OC(=O)[C@@H]1[C@]1(O)C[C@H]3O[C@]34C(=O)O[C@H]2[C@]14C (tested in a mixture with another compound)	inactive	inactive	inactive	inactive	inactive	inactive	inactive
CC(C)(C)OC(=O)NC1[C@H]2CNC[C@@H]12 (stereo partly specified)	inactive	inactive					
COc1ccc2[nH]cc(CCN)c2c1	inactive	inactive	inactive	inactive	inactive	inactive	inactive
C=CCN1C[C@@H](C)N([C@H](c2ccc(C(=O)N(CC)CC)cc2)c2cccc(OC)c2)C[C@@H]1C	inactive	inactive					
CC(C)(C)c1cc(C=C(C#N)C#N)cc(C(C)(C)C)c1O	inactive	inactive	inactive				
N[C@@]1(C(=O)O)CC[C@@H](C(=O)O)C1	inactive	inactive	inactive	inactive	inactive	inactive	inactive
C[N+]1(C)CCOC(O)(c2ccc(-c3ccc(C4(O)C[N+](C)(C)CCO4)cc3)cc2)C1 (stereo unspecified)	inactive	inactive	inactive	inactive	inactive	inactive	inactive
C[C@H]1C2Cc3ccc(O)cc3[C@@]1(C)CCN2CC1CC1	inactive	inactive					
NCCc1ccc(S(=O)(=O)F)cc1	inactive	inactive	inactive	inactive	inactive	inactive	inactive
C[N+](C)(C)CC#CCOC(=O)Nc1cccc(Cl)c1	inactive	inactive	inactive	inactive	inactive	inactive	inactive
CC(Cc1ccc(OCC(=O)O)cc1)NCC(O)c1cccc(Cl)c1 (stereo unspecified)	inactive	inactive	inactive	inactive	inactive	inactive	inactive
CC1(C(=O)O)C2CCC(O2)C1(C)C(=O)O (stereo unspecified)	inactive	inactive					
CCn1cnc2c(Nc3cccc(Cl)c3)nc(N[C@@H]3CCCC[C@@H]3N)nc21	inactive	inactive					
Clc1cc(I)cc(Cl)c1NC1=NCCN1	inactive	inactive	inactive	inactive	inactive	inactive	inactive
COC(=O)N1CCN(C(=O)Cc2ccc(Cl)c(Cl)c2)C(CN2CCCC2)C1 (stereo unspecified)	inactive	inactive	inactive	inactive	inactive	inactive	inactive
CCCN(CCC)CCc1ccc(O)c(O)c1	inactive	inactive	inactive	inactive	inactive	inactive	inactive
CCN1C[C@@]2(COC)C3[C@@H](OC)C4[C@@H]1C3([C@@H]1C[C@]3(O)[C@H](OC(=O)c5ccccc5)[C@@H]1[C@]4(OC(C)=O)[C@@H](O)[C@@H]3OC)[C@H](OC)C[C@H]2O	inactive	inactive	inactive	inactive	inactive	inactive	inactive
OCc1cnc[nH]1	inactive	inactive	inactive	inactive	inactive	inactive	inactive
N=C(N)c1ccc(CS(=O)(=O)F)cc1	inactive	inactive	inactive	inactive	inactive	inactive	inactive
CCOC(=O)c1ncn2c1[C@@H]1CCCN1C(=O)c1cc(OC)ccc1-2	inactive	inactive	inactive	inactive	inactive	inactive	inactive
CC12NC(Cc3ccccc31)c1ccccc12 (stereo unspecified)	inactive	inactive	inactive	inactive	inactive	inactive	inactive
C[N+]1(C)C2CCC1CC(OC(=O)c1c[nH]c3ccccc13)C2 (stereo unspecified)	inactive	inactive	inactive	inactive	inactive	inactive	inactive
Nc1cc2c(ncn2CCOCP(=O)(O)O)c(=O)[nH]1	inactive	inactive					
Cc1[nH]c2ccc(O)cc2c1CCN	inactive	inactive	inactive	inactive	inactive	inactive	inactive
Ic1ccccc1CNC1C2CCN(CC2)C1C(c1ccccc1)c1ccccc1 (stereo unspecified)	inactive	inactive					
CC(N)c1cccc(Cl)c1Cl (stereo unspecified)	inactive	inactive	inactive	inactive	inactive	inactive	inactive
N#CCCN	inactive	inactive	inactive	inactive	inactive	inactive	inactive

SMILES	outcome [1]	Potency [2]	Potency [3]	Potency [4]	Potency [5]	Potency [6]	Potency [7]
CCCN(CCC)C1CCc2cccc(O)c2C1 (stereo unspecified)	inactive	inactive	inactive	inactive	inactive	inactive	inactive
c1ccc2cc(CC3=NCCN3)ccc2c1	inactive	inactive	inactive	inactive	inactive	inactive	inactive
O=C(NC1CN2CCC1CC2)c1cc2ccoc2cn1 (stereo unspecified)	inactive	inactive					
C=CCN1CCC23c4c5ccc(O)c4O[C@H]2C(=O)CC[C@@]3(O)C1C5 (stereo partly specified)	inactive	inactive	inactive	inactive	inactive	inactive	inactive
C[N+](C)(C)CCOC(=O)CBr	inactive	inactive	inactive	inactive	inactive	inactive	inactive
NCC(O)c1cc(O)c(O)cc1F (stereo unspecified)	inactive	inactive	inactive	inactive	inactive	inactive	inactive
C[N+]1(C)CCc2cc3c(cc2[C@H]1[C@@H]1OC(=O)c2c1ccc1c2OCO1)OCO3	inactive	inactive	inactive	inactive	inactive	inactive	inactive
CCCC[N+]1(C)C2CC(OC(=O)[C@H](CO)c3ccccc3)CC1C1OC12 (stereo partly specified)	inactive	inactive	inactive	inactive	inactive	inactive	inactive
CO[C@H]1CC=C2CCN3CCC4=C(CC(=O)OC4)[C@]23C1	inactive	inactive	inactive	inactive	inactive	inactive	inactive
NC(CCCCCP(=O)(O)O)C(=O)O (stereo unspecified)	inactive	inactive	inactive	inactive	inactive	inactive	inactive
C[N+]1(C)CCN(c2ccccc2)CC1	inactive	inactive		inactive	inactive	inactive	inactive
C[C@@H]1O[C@@H](O[C@H]2C[C@@H](O)[C@]3(CO)[C@@H]4C(CC[C@]3(O)C2)[C@@]2(O)CC[C@H]([C@@H]3COC(=O)C3)[C@@]2(C)C[C@H]4O)[C@H](O)[C@H](O)[C@H]1O (stereo partly specified)	inactive	inactive	inactive		3.98 µM (active)	2.24 µM (active)	2 µM (active)
Clc1ccc(N2CC3CCC(C2)N3)nn1	inactive	inactive	inactive	inactive	inactive	inactive	inactive
CCCN(CCC)C1Cc2cc(OC)c(OC)cc2C1	inactive	inactive		inactive	inactive	inactive	inactive
C[C@H](Cc1ccc2c(c1)OC(C(=O)O)(C(=O)O)O2)NC[C@H](O)c1cccc(Cl)c1	inactive	inactive	inactive	inactive	inactive	inactive	inactive
CC(=O)NBr	inactive	inactive	inactive	inactive	inactive	inactive	inactive
NC(=O)c1ccc(OCC(O)CN2CC=C(c3ccc(F)cc3)CC2)cc1 (stereo unspecified)	inactive	inactive	inactive	inactive	inactive	inactive	inactive
CCNC(=O)[C@H]1O[C@@H](n2cnc3c(N)ncnc32)[C@H](O)[C@@H]1O	inactive	inactive		inactive	inactive	inactive	inactive
CCCN(CCC)[C@@H]1CCc2cccc(O)c2C1	inactive	inactive		inactive	inactive	inactive	inactive
CNc1ccc2oc(C[C@H]3O[C@@]4(CC[C@H]3C)O[C@H]([C@H](C)C(=O)c3ccc[nH]3)[C@H](C)C[C@H]4C)nc2c1C(=O)O	inactive	inactive	inactive	7.08 µM (active)	11.2 µM (active)	inactive	inactive
CN(C(=O)Cc1ccc(Cl)c(Cl)c1)C(CN1CCCC1)c1cccc(OCC(=O)O)c1 (stereo unspecified)	inactive	inactive	inactive	inactive	inactive	inactive	inactive
CN1C2CCC1CC(OC(c1ccccc1)c1ccccc1N)C2 (stereo unspecified)	inactive	inactive	inactive	inactive	inactive	inactive	inactive
C#CCN[C@H](C)Cc1ccccc1	inactive	inactive		inactive	inactive	inactive	inactive
CCS(=O)(=O)Nc1cccc(C(=C2CCCCC2)c2cnc[nH]2)c1	inactive	inactive	inactive	inactive	inactive	inactive	inactive
COc1ccc(OC)c(C(O)C(C)N)c1 (stereo unspecified)	inactive	inactive		inactive	inactive	inactive	inactive
CCCCCCCCCCCCCC(=O)O[C@@H]1[C@@H](C)[C@@]2(O)[C@@H](C=C(CO)C[C@@]3(O)C(=O)C(C)=C[C@@H]23)C2C(C)(C)[C@@]21OC(C)=O (stereo partly specified)	inactive	inactive		inactive	inactive	inactive	inactive
O=C1C=CC(=O)C=C1	inactive	inactive	inactive		inactive	inactive	
